In PubChem BioAssay (NCATS):
Records with an inconclusive call do not appear. The source made the active and inactive calls. The call rests on the fitted dose curve; in most records, active means well fitted curve in the direction sought with a large enough effect; inconclusive means small, poorly fitted or top-dose-only effect, or another doubt; inactive means no such curve, though single readings can be large; an effect the other way counts as inactive or inconclusive.

Legend:
[1] = Quantitative High-Throughput drug screen in 47 multiple myeloma cell lines against the NCATS MIPE library collection: KMS12PE_JCRB cell viability assay (AID 1918972); further: nearly all actives have a fitted effect of over 30% in size
How it was run: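 Viability readout: CellTiter-Glo luminescence following 5 min room-temperature incubation with reagent. Prior exposure: 48 h, 37C, humidified 5% CO2, 500 cells per well.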

[2] = Quantitative High-Throughput drug screen in 47 multiple myeloma cell lines against the NCATS MIPE library collection: KMS20_JCRB cell viability assay (AID 1918973); further: nearly all actives have a fitted effect of over 45% in size
How it was run: (§1)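 Primary qHTS used for cherry-picking: cells at 500/well, library compounds for 48 h (37C, 5% CO2), luminescent ATP assay.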

[3] = Quantitative High-Throughput drug screen in 47 multiple myeloma cell lines against the NCATS MIPE library collection: KMS21BM_JCRB cell viability assay (AID 1918974); conditions: ATP luminescence, 48 h; viability: at 45.8 µM (top of the series) unless noted
How it was run: as §1

[4] = Quantitative High-Throughput drug screen in 47 multiple myeloma cell lines against the NCATS MIPE library collection: KMS26_JCRB cell viability assay (AID 1918975); further: nearly all actives have a fitted effect of over 45% in size
How it was run: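 Myeloma cell lines, 500 cells per well, exposed to MIPE 4.0 library compounds for 48 h at 37C, 5% CO2. Viability from ATP by CellTiter-Glo luminescence; normalised to DMSO (100%) and media-only (0%) wells.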

[5] = Quantitative High-Throughput drug screen in 47 multiple myeloma cell lines against the NCATS MIPE library collection: MMM1_PLB cell viability assay (AID 1918976); further: nearly all actives have a fitted effect of over 35% in size
How it was run: (§2)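 Cells were exposed to library compounds for 48 hours, after which ATP was measured by CellTiter-Glo. Signal was taken as median relative luminescence units.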

[6] = Quantitative High-Throughput drug screen in 47 multiple myeloma cell lines against the NCATS MIPE library collection: NCIH929_DSMZ cell viability assay (AID 1918978); further: nearly all actives have a fitted effect of over 35% in size
How it was run: as §2

[7] = Quantitative High-Throughput drug screen in 47 multiple myeloma cell lines against the NCATS MIPE library collection: MM1R_ATCC cell viability assay (AID 1918981); further: nearly all actives have a fitted effect of over 35% in size
How it was run: as §2

[8] = Quantitative High-Throughput drug screen in 47 multiple myeloma cell lines against the NCATS MIPE library collection: MOLP8_DSMZ cell viability assay (AID 1918977); further: nearly all actives have a fitted effect of over 45% in size
How it was run: as §2

[9] = Quantitative High-Throughput drug screen in 47 multiple myeloma cell lines against the NCATS MIPE library collection: OCIMY1_PLB cell viability assay (AID 1918979); further: nearly all actives have a fitted effect of over 35% in size
How it was run: as §2

[10] = Quantitative High-Throughput drug screen in 47 multiple myeloma cell lines against the NCATS MIPE library collection: MM1S_ATCC cell viability assay (AID 1918980); further: nearly all actives have a fitted effect of over 45% in size
How it was run: as §2
Potency means the concentration at half of the fitted maximal effect.

Compound	Potency [1]	Potency [2]	Potency [3]	Potency [4]	Potency [5]	Potency [6]	Potency [7]	Potency [8]	Potency [9]	Potency [10]	viability [3]
CN(C)Cc1c(C(=O)NCCOc2ccc(C(=O)NO)cc2)oc2ccccc12	0.418 µM (active)	0.372 µM (active)	0.0469 µM (active)	1.05 µM (active)	0.59 µM (active)	1.05 µM (active)	0.469 µM (active)	–	–	–	–
Nc1cc(C(F)(F)F)c(-c2cc(N3CCOCC3)nc(N3CCOCC3)n2)cn1	0.418 µM (active)	1.18 µM (active)	0.418 µM (active)	–	0.526 µM (active)	0.209 µM (active)	1.18 µM (active)	1.05 µM (active)	0.469 µM (active)	0.235 µM (active)	–
C=CCn1c(=O)c2cnc(Nc3ccc(N4CCN(C)CC4)cc3)nc2n1-c1cccc(C(C)(C)O)n1	0.118 µM (active)	8.33 µM (active)	9.35 µM (active)	–	inactive	7.43 µM (active)	0.166 µM (active)	–	–	–	–
CC(C)(O)c1cc2nc(-c3cnc(N)nc3)nc(N3CCOCC3)c2s1	1.48 µM (active)	0.148 µM (active)	0.59 µM (active)	0.132 µM (active)	0.0469 µM (active)	0.0148 µM (active)	0.0662 µM (active)	0.0296 µM (active)	0.0296 µM (active)	0.0662 µM (active)	–
CCN(CC)CCNC(=O)c1ccc2nc(-c3ccccc3)c(-c3ccc(CN4CCC(n5c(=O)[nH]c6ccccc65)CC4)cc3)nc2c1	0.833 µM (active)	0.296 µM (active)	1.18 µM (active)	14.8 µM (active)	26.4 µM (active)	0.743 µM (active)	20.9 µM (active)	16.6 µM (active)	20.9 µM (active)	8.33 µM (active)	–
NC(=O)Nc1cc(-c2cccc(F)c2)sc1C(=O)N[C@H]1CCCNC1	0.469 µM (active)	0.662 µM (active)	0.235 µM (active)	–	4.69 µM (active)	2.64 µM (active)	0.148 µM (active)	0.118 µM (active)	4.69 µM (active)	0.132 µM (active)	–
CCCCCN(CCC12CC3CC(CC(C3)C1)C2)C(=O)NCCCc1ccncc1	4.69 µM (active)	18.7 µM (active)	–	20.9 µM (active)	20.9 µM (active)	18.7 µM (active)	–	20.9 µM (active)	inactive	18.7 µM (active)	–
Cn1c2ccccc2c2c3c(c4c5ccccc5n(CCC#N)c4c21)CNC3=O	2.35 µM (active)	1.48 µM (active)	–	14.8 µM (active)	10.5 µM (active)	1.87 µM (active)	1.66 µM (active)	10.5 µM (active)	14.8 µM (active)	2.09 µM (active)	–
CC(C)c1ccccc1Cc1cc(C(=O)Nc2ccc(S(=O)(=O)c3ccccc3C(C)(C)C)cc2)c(O)c(O)c1O	inactive	9.35 µM (active)	–	9.35 µM (active)	18.7 µM (active)	7.43 µM (active)	–	13.2 µM (active)	23.5 µM (active)	11.8 µM (active)	–
CN1CCN(c2ccc3nc(-c4c(N)c5c(F)cccc5[nH]c4=O)[nH]c3c2)CC1	5.9 µM (active)	1.32 µM (active)	4.69 µM (active)	–	–	2.35 µM (active)	13.2 µM (active)	5.9 µM (active)	18.7 µM (active)	16.6 µM (active)	–
COc1cccc2c(NCc3ccccc3)nc(-n3c(N)nc4ccccc43)nc12	2.35 µM (active)	2.96 µM (active)	–	4.69 µM (active)	5.9 µM (active)	3.32 µM (active)	5.9 µM (active)	3.32 µM (active)	–	5.26 µM (active)	–
COC(=O)Nc1ccc(-c2nc(N3CCOCC3)c3cnn(C4CCN(Cc5cccnc5)CC4)c3n2)cc1	inactive	0.001 µM (active)	–	2.96 µM (active)	0.0833 µM (active)	0.0743 µM (active)	1.48 µM (active)	0.059 µM (active)	4.69 µM (active)	0.118 µM (active)	–
Cc1cc(Nc2cc(N3CCN(C)CC3)nc(Sc3ccc(NC(=O)C4CC4)cc3)n2)n[nH]1	0.166 µM (active)	4.69 µM (active)	–	14.8 µM (active)	10.5 µM (active)	5.9 µM (active)	16.6 µM (active)	5.9 µM (active)	–	13.2 µM (active)	–
Fc1cc(-c2cccc3ncc(-c4cnn(C5CCNCC5)c4)nc23)cc(F)c1CN1CCOCC1	6.62 µM (active)	5.26 µM (active)	–	26.4 µM (active)	23.5 µM (active)	8.33 µM (active)	20.9 µM (active)	18.7 µM (active)	–	20.9 µM (active)	–
CC(NCc1ccc2c(c1)nc(NC(=O)c1ccc(-c3cn[nH]c3)s1)n2CC(C)(C)O)C(C)(C)C (stereo unspecified)	0.264 µM (active)	0.235 µM (active)	–	0.743 µM (active)	0.118 µM (active)	0.235 µM (active)	0.469 µM (active)	0.209 µM (active)	–	0.332 µM (active)	–
CC(C)(C)c1cc(C(C)(C)C)c(NC(=O)c2c[nH]c3ccccc3c2=O)cc1O	inactive	inactive	inactive	–	–	inactive	inactive	–	–	–	–

Compound	Potency [1]	Potency [2]	Potency [3]	Potency [4]	Potency [5]	Potency [6]	Potency [7]	Potency [8]	Potency [9]	Potency [10]	viability [3]
Cc1cc(C(=O)N2CCN(c3cccc(Cl)c3)CC2)n(-c2ccccc2)n1	0.743 µM (active)	0.209 µM (active)	–	18.7 µM (active)	7.43 µM (active)	16.6 µM (active)	–	–	3.72 µM (active)	16.6 µM (active)	–
CC(C)c1cc(C(=O)N2Cc3ccc(CN4CCN(C)CC4)cc3C2)c(O)cc1O	0.118 µM (active)	0.187 µM (active)	–	0.235 µM (active)	0.418 µM (active)	0.166 µM (active)	0.418 µM (active)	0.148 µM (active)	0.418 µM (active)	0.332 µM (active)	–
O=C(CCCCCCNC(=O)c1cnc(N(c2ccccc2)c2ccccc2)nc1)NO	5.9 µM (active)	8.33 µM (active)	–	5.26 µM (active)	5.26 µM (active)	5.9 µM (active)	3.72 µM (active)	4.18 µM (active)	–	6.62 µM (active)	–
O=C(NCCCNc1nc(Nc2cccc(NC(=O)N3CCCC3)c2)ncc1I)c1cccs1	inactive	3.32 µM (active)	inactive	–	–	5.9 µM (active)	20.9 µM (active)	5.26 µM (active)	18.7 µM (active)	18.7 µM (active)	–
Cc1c(C)n(Cc2ccc(-c3ccccc3C(=O)O)cc2)c2ccc(C(=O)N[C@@H](C)c3ccc([N+](=O)[O-])cc3)cc12	0.118 µM (active)	11.8 µM (active)	0.148 µM (active)	–	–	26.4 µM (active)	–	–	–	5.26 µM (active)	–
c1nc2nc(Nc3ccc(N4CCOCC4)cc3)nc(NC3CCCCC3)c2[nH]1	1.66 µM (active)	4.69 µM (active)	–	16.6 µM (active)	10.5 µM (active)	3.72 µM (active)	14.8 µM (active)	8.33 µM (active)	16.6 µM (active)	5.9 µM (active)	–
Nc1ccn([C@@H]2CS[C@H](CO)O2)c(=O)n1	inactive	10.8 µM (active)	–	–	–	38.2 µM (active)	inactive	inactive	–	–	155% [at 92.2 µM] (active)
c1cc(-c2cnn3cc(-c4ccc(OCCN5CCCCC5)cc4)cnc23)ccn1	inactive	2.35 µM (active)	–	16.6 µM (active)	16.6 µM (active)	2.35 µM (active)	–	10.5 µM (active)	26.4 µM (active)	16.6 µM (active)	–
CN(C)CC=CC(=O)Nc1cc2c(Nc3ccc(F)c(Cl)c3)ncnc2cc1O[C@H]1CCOC1	1.18 µM (active)	2.09 µM (active)	0.166 µM (active)	–	–	5.26 µM (active)	13.2 µM (active)	18.7 µM (active)	–	5.9 µM (active)	–
CCS(=O)(=O)c1cccc(-c2cc(C(=O)NC3CCN(C)CC3)c(C)c3[nH]c4ncc(C)cc4c23)c1	3.32 µM (active)	1.32 µM (active)	–	2.96 µM (active)	4.18 µM (active)	1.18 µM (active)	1.66 µM (active)	1.05 µM (active)	–	1.66 µM (active)	–
COc1cccc2nc(-c3cccs3)nc(NN3C(=O)C=C(C)C3=O)c12	0.118 µM (active)	0.059 µM (active)	0.235 µM (active)	–	–	0.235 µM (active)	0.187 µM (active)	–	–	0.418 µM (active)	–
COc1cc2ncnc(Nc3ccc(F)c(Cl)c3)c2cc1NC(=O)C=CCN1CCCCC1	1.87 µM (active)	2.96 µM (active)	–	18.7 µM (active)	18.7 µM (active)	4.69 µM (active)	16.6 µM (active)	18.7 µM (active)	26.4 µM (active)	13.2 µM (active)	–
CC1(O)CC(c2nc(-c3ccc4ccc(-c5ccccc5)nc4c3)c3c(N)nccn23)C1 (stereo unspecified)	2.35 µM (active)	1.18 µM (active)	–	0.833 µM (active)	0.209 µM (active)	0.187 µM (active)	0.187 µM (active)	–	–	0.132 µM (active)	–
CC[C@@]1(O)C(=O)OCc2c1cc1n(c2=O)Cc2cc3cc(O)ccc3nc2-1	1.05 µM (active)	0.235 µM (active)	–	5.26 µM (active)	11.8 µM (active)	0.296 µM (active)	0.0662 µM (active)	0.662 µM (active)	1.66 µM (active)	0.0526 µM (active)	–
CC(C)c1cnn2c(NCc3ccccc3)cc(N[C@@H](CO)[C@H](O)CO)nc12	0.372 µM (active)	0.235 µM (active)	–	0.296 µM (active)	0.332 µM (active)	0.166 µM (active)	0.235 µM (active)	0.166 µM (active)	–	–	–
COc1cc(C(=O)N2CCC(N3CCN(C)CC3)CC2)ccc1Nc1ncc2c(n1)N(C)c1ccccc1C(=O)N2C	1.66 µM (active)	13.2 µM (active)	–	1.66 µM (active)	1.66 µM (active)	4.18 µM (active)	6.62 µM (active)	2.09 µM (active)	–	6.62 µM (active)	–
